Screens as filed in PubChem.
A647 autofl: compound fluoresces in the A647 spectral region | Compound fluorescence, A647 channel (570/671 nm), Tris buffer | max dye-equivalent concentration, M | 59,000 tested, under 10 active
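Compounds pinned into 100 mM Tris pH 8.0, 15 min at room temperature, then read with 570 nm excitation/671 nm emission filters. Fluorescence normalized to an on-plate six-point Alexa 647 standard curve, giving dye-equivalent concentration per compound concentration.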
Rhodamine autofl: compound fluoresces in the rhodamine spectral region; hit rate 0.05% among 59,000; AID 594; max dye-equivalent concentration, M; Rhodamine-region fluorescence, 547/598 nm, Tris buffer; active compounds read high; in the data active = max dye-equivalent concentration above about 11 nM; inconclusive = between about 1.1 nM and that limit
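Steps: pin-transfer compounds into pH 8.0 Tris (100 mM), hold 15 min at room temperature, image with a 547/598 nm filter pair, and convert intensities to rhodamine-equivalent concentration using a six-point on-plate rhodamine series.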
Fluorescein fluor: fluorescein region autofluorescence; Compound autofluorescence, 480/540 nm, fluorescein-equivalent; active compounds read high; max fluorescein-equivalent concentration, M; hit rate 0.91% among 59,000; in the data active = max fluorescein-equivalent concentration above about 10 nM; inconclusive = between about 1.1 nM and that limit
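Library compounds, added at multiple concentrations to pH 8.0 Tris buffer (100 mM), incubate 15 min at room temperature before CCD imaging at 480 nm excitation and 540 nm emission.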
A488 autofl: A488 region autofluorescence; compound autofluorescence, A488 spectral region, dye equivalency; Compound Type: qHTS ECL - MLSMR; max dye equivalency, M; hit rate 0.1% among 59,000; AID 591
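Spectroscopic profiling in the A488 region: compounds in pH 8.0 Tris (100 mM), 15 min RT, CCD imaging with 480 nm excitation and 540 nm emission; responses normalized against A488 dye standards.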
Resorufin fluor: resorufin region autofluorescence; Compound fluorescence, resorufin region 547/598 nm, buffer; active compounds read high; max dye-equivalent concentration, M; hit rate 0.04% among 59,000; AID 588
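Read-out: intrinsic compound fluorescence at ex 547/em 598 nm after 15 min at RT in pH 8.0 Tris (100 mM). Values expressed as resorufin-equivalent concentration from per-plate standard series.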
Texas Red fluor: compounds fluorescent in Texas Red spectral region | Compound fluorescence, Texas Red channel, 547/618 nm; active compounds read high | max dye-equivalent concentration, M | hit rate 0.06% among 59,000; in the data active = max dye-equivalent concentration above about 10 nM; inconclusive = between about 1.1 nM and that limit
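Spectral interference profiling: each compound concentration's relative fluorescence, read with a 547 nm excitation and 618 nm emission filter pair, was normalized to a per-plate Texas Red standard curve.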
Hits are given with their value; – = inactive; ? = inconclusive. This is a sample that favours compounds with a hit; in the whole collection about 0.95% have one here. Unless noted, no rule for the calls is given here.

SMILES | A647 autofl | Rhodamine autofl | Fluorescein fluor | A488 autofl | Resorufin fluor | Texas Red fluor
CCCOc1ccc(N)cc1N | – | – | 1.86e-08M | – | – | –
CCOC(=O)C1CCN(c2nc3ccccc3nc2C(C#N)C(=O)NCCc2ccccc2)CC1 (stereo unspecified) | – | – | 2.3e-08M | – | – | –
COc1ccc(C2C=C(c3ccc(Br)cc3)Nc3nc(N4C(=O)CCC4=O)nn32)cc1 (stereo unspecified) | – | – | 1.14e-08M | – | – | –
COc1cccc(-c2cc(NCc3cccc(C)c3)ncn2)c1 | – | – | ? | – | – | –
O=C(COC(=O)CCc1c[nH]c(=O)[nH]1)Nc1ccccc1 | – | – | 1.83e-08M | – | – | –
CCN(CC)c1ccc2c(c1)oc(=O)c1c(Cl)cc(=O)oc12 | – | – | 4.8e-07M | 2.5e-08M | – | –
Cc1cccc(-c2c3c(=O)n(C)c(=O)n(C)c3c3cccnn23)c1 | – | – | 1.1e-08M | – | – | –
Cc1c(-n2cc(C(=O)c3ccccc3O)cc(C#N)c2=O)c(=O)n(-c2ccccc2)n1C | – | – | 3.7e-08M | ? | – | –
COc1cccc(Nc2ncc3nc(-c4cccs4)c(=O)n(C[C@H]4CCCO4)c3n2)c1 | – | – | 4.22e-08M | ? | – | –
Cc1cc2nc3c(=O)[nH]c(=O)nc-3n(CC(O)C(O)C(O)CO)c2cc1C (stereo unspecified) | – | ? | 7.8e-07M | 3.12e-08M | ? | –
O=S(=O)(Nc1nc2ccccc2[nH]1)c1ccc(Cl)cc1 | – | – | – | – | – | –
NS(=O)(=O)c1cc2c(cc1Cl)N[C@@H](CC1CCCC1)NS2(=O)=O | – | – | – | – | – | –
CC(C)C1Cc2c(C#N)c(N)sc(=S)c2CO1 (stereo unspecified) | – | – | 1.3e-08M | – | – | –
COCCNC(=O)C(C#N)c1nc2ccccc2nc1N1CCCCCC1 (stereo unspecified) | – | – | ? | – | – | –
CC1(C)S[C@@H]2[C@H](NC(=O)C(N)c3ccccc3)C(=O)N2[C@H]1C(=O)O (stereo partly specified) | – | – | ? | – | – | –
CCCCCCCCCCCCCCCCOC[C@@H](COCC(F)(F)F)OP(=O)(O)OCO | – | – | ? | – | – | –
N#Cc1ccc(NC(=O)c2cc3cc4c5c(c3oc2=N)CCCN5CCC4)cc1 | – | – | 2.3e-07M | 1.2e-08M | – | –
CC#C[C@@]1(O)CC[C@@H]2[C@@H]3CCC4=CC(=O)CCC4=C3[C@@H](c3ccc(N(C)C)cc3)C[C@]21C | – | – | – | – | – | –
C[C@@H]1O[C@H](O[C@@H]2[C@@H](Oc3cc(O)c4c(c3)O[C@H](c3ccc(O)cc3)CC4=O)O[C@@H](CO)[C@@H](O)[C@H]2O)[C@@H](O)[C@H](O)[C@@H]1O | – | – | ? | – | – | –
COc1ccccc1C[C@@H](Cc1nc2ccccc2[nH]1)c1nc2ccccc2[nH]1 | – | – | ? | – | – | –
COc1ccccc1/C=c1\sc2nc(-c3cccs3)nn2c1=O | – | – | – | – | – | –
COc1ccc2c(c1)[C@]1(C)CCC[C@](C)(CO)[C@@H]1CC2 | – | – | – | – | – | –
COc1cccc(Nc2ncc3nc(-c4cn(C)c5ccccc45)c(=O)n(C[C@H]4CCCO4)c3n2)c1 | – | – | 1.56e-08M | – | – | –
CCOC(=O)C1=C(C)NC(C)=C(C(=O)OC)[C@@H]1c1cccc(Cl)c1Cl | – | – | ? | – | – | –
CCOc1ccc2nc(NS(=O)(=O)c3ccc4c(c3)n(C)c(=O)n4C)sc2c1 | – | – | 1.2e-08M | – | – | –
SMILES | A647 autofl | Rhodamine autofl | Fluorescein fluor | A488 autofl | Resorufin fluor | Texas Red fluor
CCOC(=O)c1sc(SCC(=O)Nc2ccc(N(C)C)cc2)nc1N | – | – | – | – | – | –
O=S(=O)(Nc1nc2ccccc2[nH]1)c1ccccc1 | – | – | 2.16e-08M | – | – | –
CC1(C)S[C@@H]2[C@H](NC(=O)COc3ccccc3)C(=O)N2[C@H]1C(=O)O (tested in a mixture with another compound) | – | – | 1.9e-08M | – | – | –
C=CCOc1cccc(C2C(C(=O)c3ccc(C)o3)=C(O)C(=O)N2c2nccs2)c1 (stereo unspecified) | – | – | 3.62e-08M | ? | – | –
CN(C)S(=O)(=O)N1CCc2ccccc21 | – | – | – | – | – | –
O=C(O)c1ccccc1C1=Nc2ccc(O)cc2Oc2cc(O)ccc21 | – | ? | 1.7e-07M | ? | ? | 1.3e-08M
CN1CCc2c(sc3c2C(=O)NC(c2ccco2)N3)C1 (stereo unspecified) | – | – | 1.33e-08M | – | – | –
CC(=O)Oc1ccc(/C=C\C(=O)C[C@@H]2O[C@@H](Oc3cc(OC(C)=O)c4c(c3)O[C@@H](c3ccc(OC(C)=O)cc3)CC4=O)[C@H](OC(C)=O)[C@H](OC(C)=O)[C@@H]2OC(C)=O)cc1 | – | – | 1.3e-08M | – | – | –
COC(=O)C1=C(C)NC(C)=C(C(=O)OCCN(C)Cc2ccccc2)[C@@H]1c1cccc([N+](=O)[O-])c1 | – | – | ? | – | – | –
Cc1cc2c(cc1C)NC(c1c(C)n(C)n(-c3ccccc3)c1=O)C1=C(CC(C)(C)CC1=O)N2 (stereo unspecified) | – | – | 4.33e-08M | ? | – | ?
C=CCN1CCc2c(cc(O)c(O)c2Cl)[C@H](c2ccccc2)C1 | – | – | – | – | – | –
Cc1ccc(C)n1Cc1ccc(C(=O)O)cc1 | ? | – | 1.07e-08M | – | – | –
COc1ccccc1C1C=C(c2ccc(Cl)cc2)Nc2nc(N3C(=O)CCC3=O)nn21 (stereo unspecified) | – | – | ? | – | – | –
O=c1[nH]c(=O)n([C@H]2C[C@H](O)[C@H](CO)O2)cc1/C=C\Br | – | – | – | – | – | ?
COc1ccc(N=c2oc3cc(O)ccc3cc2C(=O)NCC2CCCO2)c(OC)c1 (stereo unspecified) | – | – | 1.4e-08M | – | – | –
C[C@@]12CC[C@H]3[C@H](CC=C4C[C@@H](O)CC[C@@]43C)[C@@H]1CC[C@@H]2N(CCO)CCO | – | – | – | – | – | –
CC(=O)O[C@H]1CC[C@@]2(C)[C@@H](CC[C@@]3(C)[C@H]2C(=O)C=C2[C@H]4C[C@](C)(C(=O)OCCN5CCCCC5)CC[C@]4(C)CC[C@@]23C)C1(C)C | – | – | – | – | – | –
O=c1oc2c(CN3CCOCC3)c(O)ccc2c2c1CCC2 | – | – | – | – | – | –
CC1(C)CC[C@]2(C(=O)O)CC[C@]3(C)C(=CC[C@@H]4[C@@]5(C)CC[C@H](O)C(C)(C)[C@@H]5CC[C@@]43C)[C@@H]2C1 | – | – | – | – | – | –
Cc1ccc(NC(=O)COC(=O)CCc2c[nH]c(=O)[nH]2)cc1 | – | – | ? | – | – | –
O=C(NCc1ccco1)c1cccnc1-c1nc2ccccc2s1 | – | – | 3.5e-08M | ? | – | –
